Screening results from PubChem.
Compounds with a hit are over-represented: about 2.8% of the library has one in this group of screens.
TRPM1 prom inh = MITF TRPM1 promoter inhibition in SK-MEL-5 cells; 330,000 compounds, 0.83% hits; inhibition, % at 12.5 µM; AID 488899; SK-MEL-5 TRPM1 promoter luciferase, 24 h;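 active = mean inhibition across replicates of 60% or more, whatever share of single replicates reaches that level; inconclusive = some that reach 60%, reason not given; inactive = mean inhibition across replicates below 60%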
Peg3 promoter = inhibitors of Peg3 promoter | HeLa PEG-Prom luciferase reporter, luminescence, overnight | AID 588405 | 360,000 compounds, 1.7% hits | inhibition, % at 20 µM;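 active = inhibition of at least 50% at 20 µM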
HIF-2a block = inhibitors of HIF-2a | 786-0 RCC cells HIF-2a reporter, luciferase luminescence, overnight | inhibition, % at 18.8 µM | 360,000 compounds, 0.72% hits | AID 624352;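 active = inhibition of the luminescence signal of 40% or more relative to plate controls, in a single-dose primary screen at 18.75 µM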
EBV LMP1 NFkB = Epstein-Barr LMP1 NF-kappaB reporter inhibition | LMP1-induced NF-kappaB luciferase reporter cells, luminescence | inhibition, % at 12.5 µM | 350,000 compounds, 0.69% hits; in the data active = inhibition above about 41%; inconclusive = no clear call, values can overlap the other calls;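 note: 0% = neutral control wells and 100% = reference inhibitor control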
Shn3 3UTR inh = inhibitors of Schnurri-3 3'UTR reporter in osteoblasts. Clone20 osteoblast Shn3 3'UTR firefly luciferase, 24 h. inhibition, % at 12.5 µM. 360,000 compounds, 0.52% hits. AID 588674;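 active = mean inhibition of at least 75% with every replicate also reaching 75%; inconclusive = mean inhibition at least 75% but some replicate below; inactive = mean inhibition below 75%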;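 note: 0% = median of neutral control wells and 100% = pilot-screen positive control compound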
PAX8 reporter = PAX8 transcriptional activity inhibition | RMG-I TPO-luciferase reporter, SteadyGlo, 24 h | inhibition, % at 12.6 µM | 360,000 compounds, 1.2% hits | AID 652154;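 active = mean replicate inhibition at least 60% with every replicate also reaching 60%; inconclusive = only one of the two criteria is met; inactive = mean below 60% and not all replicates reaching 60%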;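 note: luciferase light reporting Pax8 driven TPO promoter activity; plate controls were median of neutral control wells for no effect and mitoxantrone controls for full effect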
Mdm2 MdmX conf = confirmation of inhibitors of human Mdm2/MdmX interaction, set 2 | shares compounds with HIF-2a block | SaOS-2 split-luciferase Mdm2/MdmX complementation, luminescence | inhibition, % at 8 µM | 740 compounds, 99% hits | AID 504601;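 active = mean inhibition of the luminescence signal across two replicates at or above 26 percent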
Target sequence (O15151 whole entry, looked up): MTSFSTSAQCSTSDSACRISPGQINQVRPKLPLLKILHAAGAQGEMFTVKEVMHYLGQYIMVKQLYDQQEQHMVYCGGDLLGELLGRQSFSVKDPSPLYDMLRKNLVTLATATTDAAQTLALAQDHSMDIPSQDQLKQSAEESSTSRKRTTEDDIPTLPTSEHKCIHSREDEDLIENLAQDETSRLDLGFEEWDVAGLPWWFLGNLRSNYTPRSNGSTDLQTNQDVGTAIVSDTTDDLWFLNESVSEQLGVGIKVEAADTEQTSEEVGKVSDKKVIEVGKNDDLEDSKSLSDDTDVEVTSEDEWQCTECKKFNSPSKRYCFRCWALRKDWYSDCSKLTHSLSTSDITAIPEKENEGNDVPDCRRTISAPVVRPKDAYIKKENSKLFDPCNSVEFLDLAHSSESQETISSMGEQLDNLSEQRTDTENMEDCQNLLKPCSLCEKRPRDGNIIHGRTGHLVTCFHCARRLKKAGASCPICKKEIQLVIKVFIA
Target sequence (Q00987 whole entry, looked up): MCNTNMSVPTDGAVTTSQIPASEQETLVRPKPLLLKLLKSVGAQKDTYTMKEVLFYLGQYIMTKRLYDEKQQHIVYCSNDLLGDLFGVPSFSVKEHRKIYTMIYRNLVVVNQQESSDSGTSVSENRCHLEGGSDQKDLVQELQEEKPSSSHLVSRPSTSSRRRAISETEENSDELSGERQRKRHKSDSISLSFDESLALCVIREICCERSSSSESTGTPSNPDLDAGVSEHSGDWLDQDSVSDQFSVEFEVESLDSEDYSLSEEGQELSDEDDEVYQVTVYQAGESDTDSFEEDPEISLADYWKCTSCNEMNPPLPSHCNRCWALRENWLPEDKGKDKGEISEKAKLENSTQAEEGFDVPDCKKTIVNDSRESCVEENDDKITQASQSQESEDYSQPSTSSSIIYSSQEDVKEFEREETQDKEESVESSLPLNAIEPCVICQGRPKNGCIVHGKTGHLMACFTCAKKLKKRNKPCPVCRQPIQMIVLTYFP
HIF-2a inh conf = confirmation of HIF-2a inhibitors; shares compounds with HIF-2a block; 786-0 RCC cells, HIF-2a luciferase reporter luminescence, overnight; inhibition, % at 18.8 µM; 1,800 compounds, 56% hits; AID 651580;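 active = mean inhibition across four replicates of at least 40 percent at the single tested concentration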
HIF-1a cs = inhibits HIF-1a reporter, a counter-screen for HIF-2a inhibitors; shares compounds with HIF-2a block; MiaPaCa-2 HIF-1a luciferase reporter, desferoxamine, overnight; inhibition, % at 18.8 µM; 1,800 compounds, 72% hits; AID 651589;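 active = mean inhibition of the reporter signal across four replicates at the single tested dose of 50% or more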
* marks the source's active call; other numbers are inactive results; ? = inconclusive; . = not tested or not shown.

SMILES	TRPM1 prom inh	Peg3 promoter	HIF-2a block	EBV LMP1 NFkB	Shn3 3UTR inh	PAX8 reporter	HIF-2a inh conf	HIF-1a cs	others
COc1cc(SC#N)ccc1N=Cc1c(C)[nH]n(-c2ccc(C)c(C)c2)c1=O	88*	100*	14	-383	?	33	.	.	Mdm2 MdmX conf=98*
Cc1ccc(NC(=S)c2nc3ccccc3[nH]2)c(C)c1	-65	-237	-230	-2	-25	-137	.	.
COc1ccccc1-c1ccc2c(c1)O[C@H](CN(C)C(=O)c1ccccc1)[C@@H](C)CN([C@@H](C)CO)S2(=O)=O	.	.	.	.	.	11	.	.
C[C@@H]1CN([C@@H](C)CO)S(=O)(=O)c2ccc(C#C[C@@H](C)O)cc2O[C@H]1CN(C)Cc1cncnc1	.	.	.	.	.	11	.	.
OC(CNC1CCCC1)COc1ccccc1Br (stereo not given)	-14	-4	11	7	5	19	.	.
C[C@H]1CN([C@@H](C)CO)C(=O)Cc2cc(NC(=O)Nc3ccc(F)cc3)ccc2O[C@H]1CN(C)Cc1ccc2c(c1)OCO2	.	.	.	.	.	-13	.	.
CC(C)C(=O)N1CCN(c2ccc(NC(=O)c3ccc4c(c3)OCCO4)cc2)CC1	11	-23	42*	7	19	-6	-2	-4
CCCCNc1c(-c2ccc(OC)c(SC3CCCCC3)c2)nc2ccc(Cl)cn12	7	14	-20	3	26	6	.	.
COc1ccc(OCc2cccc(C(=O)NN)c2)cc1	50	-24	61*	62*	21	46	70*	-121
CC(=O)NC[C@H]1[C@H](c2ccc(-c3cccc(F)c3)cc2)[C@H](CO)N1C(C)=O	.	.	.	.	.	5	.	.
CC(=O)c1ccc(Nc2cc(C)nc3c(C)cc(C)cc23)cc1	54	103*	59*	-20	3	20	18	85*
CO[C@H]1CN(C)C(=O)c2ccc(NC(=O)NC(C)C)cc2OC[C@H](C)N(C(=O)CN(C)C)C[C@@H]1C	.	.	.	.	.	-11	.	.
COc1ccccc1-c1cc2nc(C)c(CCC(=O)NCc3ccco3)c(C)n2n1	15	-2	49*	-1	10	14	55*	41
COc1ccc(NC(=O)N(C)C[C@H]2Oc3ccc(NS(=O)(=O)c4ccc(C)cc4)cc3CC(=O)N([C@H](C)CO)C[C@@H]2C)cc1	.	.	.	.	.	6	.	.
Cc1[nH]c2ccccc2c(=O)c1C(=O)/C=C/c1ccccc1	85*	105*	90*	24	50	103*	85*	105*	Mdm2 MdmX conf=103*
COc1ccc(C2c3ccc(O)cc3Oc3ncn(Cc4ccccc4)c(=N)c32)cc1OC (stereo not given)	34	22	58*	-8	-3	6	9	51*
COc1ccccc1-c1cc(C(F)(F)F)nc(S(=O)(=O)CCCC(=O)N2CCOCC2)n1	80*	103*	83*	-19	83	.	48*	104*
Cc1ccccc1C(=O)N1CCN(c2ccc(NC(=O)c3ccc4c(c3)OCCO4)cc2)CC1	70*	25	60*	43*	86*	36	14	72*
CCn1c(=O)c([N+](=O)[O-])c(Cl)c2ccccc21	94*	108*	92*	-4	96*	.	94*	106*	Mdm2 MdmX conf=103*
N#Cc1c(NC(=O)CSc2ncn[nH]2)sc2c1CCCC2	73*	14	90*	27	58	.	94*	71*
O=C(C[C@@H]1CC[C@H](NC(=O)c2cccc(F)c2)[C@@H](CO)O1)NCc1ccccc1	.	.	.	.	.	-1	.	.
CC(=NNC(=S)Nc1ccccc1)c1ccccn1	.	12	71*	72*	80	29	-80	-330
C=C1C(=O)O[C@H]2C[C@H]1[C@@H](OC(C)=O)C/C(C)=C/CC/C(C)=C\CC[C@]2(C)O	99*	89*	94*	48*	71	111*	96*	105*
O=C(/C=C/c1ccc(Cl)cc1)c1cccnc1	3	44	32	2	-12	.	.	.
COc1ccc2cc(CNCCOCCOCCNCc3ccc4cc(OC)ccc4c3)ccc2c1	91*	109*	88*	-54	96*	117*	5	27
SMILES	TRPM1 prom inh	Peg3 promoter	HIF-2a block	EBV LMP1 NFkB	Shn3 3UTR inh	PAX8 reporter	HIF-2a inh conf	HIF-1a cs	others
CCCCN(C)C(=O)c1ccc(Nc2nc(C(N)Cc3ccccc3)cs2)nc1 (stereo not given)	.	40	2	.	14	33	.	.
C[C@H](CO)N1C[C@H](C)[C@@H](CN(C)C(=O)Nc2ccc(-c3cccs3)cc2)OCc2cnnn2CCCC1=O	.	.	.	.	.	58	.	.
CCNC(=O)C[C@H]1CC[C@@H]2[C@H](COc3ccc(NC(=O)Nc4ccc(Cl)cc4)cc3C(=O)N2C)O1	.	.	.	.	.	-6	.	.
O=C(Nc1cccc(Cl)c1)N[C@@H]1CC[C@H](CCNC(=O)C2CCC2)O[C@H]1CO	.	.	.	.	.	-6	.	.
C[C@H](CO)N1C[C@H](C)[C@@H](CN(C)C(=O)Nc2ccc(C(F)(F)F)cc2)Oc2ccc(NS(=O)(=O)c3cccs3)cc2CC1=O	.	.	.	.	.	-2	.	.
CCOc1ccc(C(=O)CSCCC(=O)O)cc1	27	5	78*	10	29	-2	82*	61*
O=C(/C=C/c1ccc([N+](=O)[O-])cc1)c1ccccc(=O)c1O	69*	107*	59*	19	59	7	91*	103*
Cc1ccc(C(=O)Nc2ccc3ncccc3c2)cc1	48	21	43*	45*	48	22	51*	28
CC1Cc2ccccc2N1S(=O)(=O)c1cccc(C(=O)N2CCN(c3ncccn3)CC2)c1 (stereo not given)	17	22	-13	29	3	31	.	.	Mdm2 MdmX conf=100*
C[C@@H]1CN([C@H](C)CO)C(=O)Cc2cc(NC(=O)Cc3cn(C)c4ccccc34)ccc2O[C@@H]1CN(C)Cc1ccc(Oc2ccccc2)cc1	.	.	.	.	.	44	.	.
COc1ccccc1[C@@]1(C)ON(c2ccccc2C(F)(F)F)C1=O	16	77*	66*	2	-22	34	24	101*
Cn1c(=O)c2cc(S(=O)(=O)Nc3cc(C(=O)O)cc(C(=O)O)c3)ccc2n(C)c1=O	9	12	13	7	5	13	.	.
CCOC(=O)c1c[nH]c2nc(C)ccc2c1=O	2	-30	-25	-1	-8	5	.	.
Cc1ccc(Nc2ccc(S(=O)(=O)N3CCOCC3)cc2[N+](=O)[O-])c(C)c1	8	21	32	4	25	12	.	.
CC(C)(C)n1nc(-c2ccc(Cl)cc2)c2c(N)ncnc21	-7	69*	63*	42*	64	.	43*	80*
OC(c1cc(-c2ccc(C(F)(F)F)cc2)nc(C(F)(F)F)c1)C1CCCCN1 (stereo not given)	100*	109*	75*	-12	96*	88*	5	106*	Mdm2 MdmX conf=103*
